Vaccinia Venus = inhibitors of vaccinia virus (Venus reporter). Vaccinia virus Venus reporter expression, fluorescence. Potency, µM (doses to about 36.5 µM), for inactives: at the highest dose activity change, negative = inhibition, usual class: inhibitors. actives 0.46% (n = 330,000). AID 720580; calls by dose curve; tested in A549 cells; further: potency means the concentration at half of the fitted maximal effect; nearly all actives have a fitted effect of over 30% in size
Marburg entry inh = inhibitors of Marburg virus binding or cell entry; Marburg virus pseudotyped entry inhibition, cell reporter; Potency, µM (highest dose often 37.8 µM), inactives show at the highest dose activity change, negative = inhibition, actives largely listed as inhibitors; AID 540276; actives 1.8% (n = 300,000); calls by dose curve; tested in HEK293 cells; further: potency means the concentration at half of the fitted maximal effect
Lassa entry inh = inhibitors of Lassa virus binding or cell entry. Lassa virus pseudotype entry inhibition, cell reporter. Potency, µM (titrated, usually from 37.9 µM), without a hit: top-dose activity change, negative = inhibition, actives largely listed as inhibitors. actives 1.2% (n = 300,000). AID 540256; calls by dose curve; tested in HEK293 cells; further: potency means the concentration at half of the fitted maximal effect; nearly all actives have a fitted effect of over 50% in size
VACV mCherry inh = inhibitors of vaccinia virus infection (mCherry reporter signal) | Potency, µM (top dose mostly 36.5 µM), inactives show at the highest dose activity change, negative = inhibition, most hits filed as inhibitors | actives 0.63% (n = 310,000) | AID 720579 | Vaccinia virus mCherry reporter infection, fluorescence; calls by dose curve; tested in A549 cells; further: potency means the concentration at half of the fitted maximal effect; nearly all actives have a fitted effect of over 35% in size
HCMV inh = human cytomegalovirus inhibition; actives 4.5% (n = 410,000); activity change, negative = inhibition, % at 57.5 µM; HFF cells, HCMV-luciferase reporter, 72 h; hits give low values; in the data active means activity change below about -60%; inconclusive means no clear call, values can overlap the other calls; inactive means above about -39%
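After 16 h attachment at 37C, HFF cells received test compound and HCMV-luciferase (1 PFU/cell); reporter luminescence read 72 h later, data normalized against buffer-only and known inhibitor Salinomycin.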
HCV inhibitor = blocks hepatitis C virus | actives 3.4% (n = 340,000) | Huh7.5.1 HCVcc-Cre infection, luciferase reporter, 44 h | Potency, µM (doses to about 41.8 µM), for the others: at the highest dose activity change, negative = inhibition, most hits filed as inhibitors | AID 651820; active means well fitted inhibition curve with a large enough effect; inconclusive means small, poorly fitted or top-dose-only effect, or another doubt; inactive means no such curve, though single readings can be large or run the other way; further: potency means the concentration at half of the fitted maximal effect
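Cells (1,000/well) were plated 4 h before compound, then infected with HCVcc-Cre virus (~0.5 moi). After 44 h further culture, infection was read as luciferase luminescence following a 15 min substrate incubation at room temperature.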
Active calls of the source: *; i = inactive; ? = inconclusive; · = not tested or not shown; [ ] = remark or other dose. A selection: hits, their analogues and other compounds. The true share with any hit is near 7.8%. On the % scale 0 is the no-effect control and ±100 the full control effect.

SMILES	Vaccinia Venus	Marburg entry inh	Lassa entry inh	VACV mCherry inh	HCMV inh	HCV inhibitor
COc1ccc(-c2nc(CCl)cs2)cc1	·	·	·	·	-35.6	-4.2%
O=C(Cc1ccc(Cl)cc1Cl)Nc1cccc(S(=O)(=O)Nc2ccccc2F)c1	-14.9%	?	7.31µM*	-19.8%	9.4	-11.2%
COc1ccccc1C1CN(Cc2cccc3nccnc23)Cc2ccccc2O1 (stereo unspecified)	-11.6%	·	·	-16.2%	·	·
Cc1ccc(C)c(Cn2c3ccccc3c3cnn(CC(=O)NCCCc4ccccc4)c(=O)c32)c1	-16.3%	?	3.1%[46.1 µM]	-13.1%	-2.8	·
CC(=O)c1ccccc1NC(C(=O)NC1CCCCC1)C(C)C (stereo unspecified)	·	·	·	·	6.5	·
COc1ccc(N(C(=O)/C=C/C(=O)Nc2cc(C)on2)C(C(=O)NC2CCCC2)c2ccccc2C)cc1 (stereo unspecified)	?	9.2µM*	?	?	-63.6*	?
COc1ccccc1CNC(=O)CCCCn1c(=O)c2ccccc2n(Cc2ccccc2C)c1=O	-24.2%	-9.0%[46.1 µM]	3.8%[46.1 µM]	-29.9%	5.3	·
CCN(CC(=O)Nc1cccc(S(=O)(=O)N(C)c2ccccc2)c1)Cc1cccs1	-19.9%	?	?	?	?	35.5µM*
CN(c1ccc(OCC(=O)N2CCCCC2)cc1)S(=O)(=O)c1cccs1	-16.7%	0.1%	?	i	-8.2	-8.1%
Cc1cc(/C=C2\Sc3ccccc3N2C)cc(C)[n+]1CC1CCCO1 (stereo unspecified)	?	?	?	8.91µM*	-100.1*	2.51µM*
Cc1nn(-c2ccccc2)c2sc(C(=O)O)cc12	-10.4%	17.6%[46.1 µM]	-4.4%	i	28.0	11.9%
CCN(CCNC(=O)C1CCN(Cc2nc(-c3ccc(Cl)cc3)oc2C)CC1)c1ccccc1	?	?	?	12.6µM*	27.2	-42.9%
NCCOc1ccc(C23CC4CC(CC(C4)C2)C3)cc1	·	·	·	·	-85.0*	?
COc1ccc2[nH]c(=O)c(CN(CC3CCCO3)C(=O)Nc3ccc(F)cc3)cc2c1 (stereo unspecified)	-10.8%	?	11.2µM*	-18.8%	-31.0	?
Cc1nc(C)c(-c2csc(Nc3ccc(O)cc3C)n2)s1	?	5.3%[46.1 µM]	-13.9%[46.1 µM]	1.12µM*	-33.0	3.9%
Brc1ccc(OCc2ccccc2)c(CNCc2ccncc2)c1	·	-23.0%	?	·	-29.1	10µM*
COc1ccc(CNc2ccccc2C(=O)NCc2ccccc2)cc1COc1ccc(NC(C)=O)cc1	-18.2%	·	·	-18.1%	·	·
COc1cccc(CNC(=O)c2c(OC)cc(=O)n3c2CCN(C(=O)c2cc(C)ccc2C)CC3)c1	0.0%	·	·	-1.3%	·	·
N#Cc1ccc(NC(=O)COC(=O)C2Cc3ccccc3CN2C(=O)c2ccccc2)cc1 (stereo unspecified)	-2.7%	?	9.4%	-4.8%	-5.0	10µM*
O=C(Cn1c(=O)n(-c2ccccc2)c(=O)c2ccc(C(=O)NCc3ccc4c(c3)OCO4)cc21)Nc1ccc(F)c(Cl)c1	-18.9%	?	-13.8%[46.1 µM]	-11.6%	4.7	·
COc1ccc(-n2nnnc2C2CCN(S(=O)(=O)c3cccc(Cl)c3C)CC2)cc1	-17.2%	4.9%[46.1 µM]	7.4%[46.1 µM]	-8.0%	-39.9	·
CC(NCc1ccc(-c2ccccc2)cc1)C(O)c1ccccc1 (stereo unspecified)	?	?	4.61µM*	-19.1%	-101.2*	?
COc1ccc(NC(=O)Nc2cccc([N+](=O)[O-])c2)cc1Cl	?	?	-15.4%	?	-100.0*	?
CCc1cc[n+](C2=C([O-])c3ccccc3C(=O)/C2=N\S(=O)(=O)c2cccs2)cc1	?	7.08µM*	18.4µM*	?	?	5.01µM*
N#Cc1ccc(C23OCCN2CCn2c3c3ccccc3[n+]2[O-])cc1 (stereo unspecified)	-26.3%	·	·	3.98µM*	5.0	?
SMILES	Vaccinia Venus	Marburg entry inh	Lassa entry inh	VACV mCherry inh	HCMV inh	HCV inhibitor
COc1ccc(O)c(CN2CCOc3c(cc(-c4cccc(OC)n4)cc3OC)C2)c1	-4.7%	·	·	-14.9%	·	·
CN(c1ccccc1)S(=O)(=O)c1ccc(C(=O)NCc2ccccc2CN2CCCC2)cc1	-10.1%	?	12.5%	-16.3%	?	10µM*
CCN1CCN(CCCNC(=O)c2ccc3c(c2)NC(=O)c2ccccc2S3)CC1	-4.4%	-8.2%	·	-9.2%	-2.9	10µM*
O=C(COC(=O)C1(c2ccc(F)cc2)CCCC1)NCc1ccc2c(c1)OCO2	·	?	-1.5%	·	-60.4*	-6.7%
COC(=O)c1c(C)oc2ccc(N(C(=O)c3ccncc3)S(=O)(=O)c3ccc(Br)cc3)cc12	-22.4%	·	?	-10.5%	-27.6	·
O=C(Nc1cccc(Cl)c1Cl)c1cc2nc(-c3ccc(Cl)cc3)cc(C(F)(F)F)n2n1	3.0%	20.7%[46.1 µM]	15.4%[46.1 µM]	4.8%	5.8	·
O=C(CSc1ncn[nH]1)NCCc1ccccc1	-14.6%	13.5%	-4.0%	-16.5%	7.2	5.1%
CCOC(=O)CSC1=C(C#N)C(c2ccc3c(c2)OCO3)CC(=O)N1 (stereo unspecified)	?	15.8µM*	-29.5%	-30.4%	-12.6	?
COc1cccc(OC)c1C(=O)NC(=S)Nc1ccc2c(c1)C(=O)N(C)C2=O	-30.0%	?	5.0%	?	-14.9	10.0%
Cc1ccc(-c2noc(CCC(=O)Nc3cc(C)ccn3)n2)cc1	-13.7%	-10.3%[46.1 µM]	0.4%	·	-71.5*	22.4%
O=C(COC(=O)/C=C/c1ccc2c(c1)OCO2)NCc1ccc(F)cc1	-11.9%	·	·	i	-63.6*	·
Cc1cc(C)cc(N=Cc2ccc([N+](=O)[O-])s2)c1	-7.0%	?	?	-21.3%	-1.5	?
COc1cccc(C(=O)Nc2ccc(NC(=O)C(C)(C)C)cn2)c1	-3.7%	12.6µM*	7.08µM*	-5.3%	7.1	?
COC(=O)c1ccc(CNC(=O)c2sccc2-c2ccccc2)cc1	-9.2%	?	?	-10.4%	-11.2	?
O=C(O)c1ccc(N=Cc2c(O)[nH]c(=O)[nH]c2=O)cc1	-2.9%	15.3%	-1.4%	-4.8%	-76.1*	3.8%
C=CC(=O)Nc1cccc(CN2C(=O)N(c3cc(OC)cc(OC)c3)Cc3cnc(NCCCCN(CC)CC)nc32)c1	?	·	·	-17.8%	·	?
Cc1nc(N)nc(C)c1Cc1ccccc1	-11.3%	-28.8%[46.1 µM]	-6.7%	-17.7%	-35.3	2.8%
Cc1ccc(CCNS(=O)(=O)c2cc(-c3cc(C)no3)ccc2C)cc1	-14.0%	·	-16.1%[46.1 µM]	-13.8%	0.0	·
O=C(Nc1ccccc1C(F)(F)F)N1CCC2(CC1)Oc1ccccc1C(=O)N2Cc1ccccc1F	-20.4%	?	·	-16.4%	-73.6*	·
Cc1cc(C)n(-c2nc(NCCCO)c3c4c(sc3n2)CCCC4)n1	-28.9%	?	-5.2%	·	·	7.08µM*

Assay outcomes from PubChem.
